Source: PubChem BioAssay (NCI)
About 83,000 compounds went through this panel and 20% of them were active in at least one assay; those are over-represented in the sample as a whole.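 Treatment: one concentration, 48 hours, 96-well format. Scoring: percent growth, with anything below 10 considered active.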 Values without a mark were called inactive. The source made the active and inactive calls.

System: HL-60(TB) leukemia
Assay: NCI-60 one-dose screen, 48 h (100 = growth as untreated, 0 = no growth, -100 = all killed)
Settings: 10 µM unless noted

Structure (SMILES) | growth
CC(=O)c1ccc2c(ccc3ccccc32)c1 | 90.6%
COc1ccc(Nc2nc(Nc3cc(C)[nH]n3)c3cc(OC)c(OC)cc3n2)cc1 | -50.5% [20 µM] (active)
CC[C@@H](C)/C=C(C)/C=C/C(=O)c1c(O)c(-c2ccc(O)cc2)cn(OC2CC(=O)CCC(C)OC(=O)CC2O)c1=O (some centres undefined) | -10.1% (active)
Cc1ccc(/C=C2/C(=O)N(C)c3ccc(S(=O)(=O)Nc4ccc(C(C)(C)C)cc4)cc32)s1 | 97%
COc1ccc(/C=C/C(=O)NCCO)cc1 | 93.6%
O=C1NC(=O)/C(=C/c2ccc3nccc(-c4ccncc4)c3c2)S1 | -32.1% (active)
CN(C)CCC(O)(Cc1ccccc1)c1ccccc1 (centres undefined) | 85%
N=C(N)/N=C(\CCc1nc2ccccc2[nH]1)c1nc2ccccc2[nH]1 | 118%
CCCCN=C(N)c1ccc(OCCSCCOc2ccc(C(N)=NCCCC)cc2)cc1 | 38.8%
COc1ccc(/C=C/C(=O)N2CCC(O)CC2)cc1OC1CCCC1 | 101%
C=C1c2c(C)nn(-c3ccc(C#CCOC4OC(CO)C(O)C(O)C4O)cc3)c2N(C)C23C[C@H]1C1(C)c4c(C)nn(-c5ccc(C#CCOC6OC(CO)C(O)C(O)C6O)cc5)c4N(C)C(C)(C[C@H]12)C3 (some centres undefined) | -22.8% (active)
COc1cc(Nc2ccnc(NCCNc3ccnc4cc(Cl)ccc34)n2)cc(OC)c1 | 11.9%
COC(=O)c1ccccc1N(C)C | 87.6%
O=C1/C=C/[C@@H](O)[C@@H]2C[C@@H](O)C[C@H]2/C=C/CCC[C@H](CCO)O1 | 3.3% (active)
